± gives the standard deviation of the averaged measurements. Whole data set: some 25,000 sequences, median “ln(normalized median fluorescence intensity)” near 8.9, cut for the highest 2% near 10. For the sample, the highest values were picked, then their nearest neighbours and some sequences at random.

The subject of the test is PfAP2-LT AP2 domain (GST-tagged). Put plainly: gcPBM binding intensity (ln(normalized median fluorescence intensity)); higher = stronger DNA binding. The method, boiled down:
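Probes on an Agilent 4 × 180k array were primer-extended, double-stranded and 36 bp long, taken from intergenic genomic regions, with negative controls added. GST-tagged P. falciparum DNA-binding domains from E. coli, about 25 μg on average, were applied to the array for 1 h in 1× PBS containing 1% milk, 0.2 mg/ml BSA, 0.5% salmon testes DNA and 0.03% Triton X-100. Binding intensity, obtained after Alexa488 anti-GST antibody detection and a 488 nm scan, is the highest Masliner-normalised natural-log median intensity across replicate spots of either probe orientation.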
With “CTTATATGAAGCCTCTTTATTCATAAATAAGAATAA [TGCATGCA_negctrl_site120]”, the “gcPBM binding intensity (ln)” value was 8.21 ± 0.38.

As to “TCTCCTTGTTCCTTTTTTTTAAAAAAAAACATTAAA [CACACA_negctrl_site679]”, the “gcPBM binding intensity (ln)” value stood at 8.47 ± 0.52.

For the sequence “TATATGTTATATTGGACACACACAATAAACATTATG [CACACA_site8480]”, the “gcPBM binding intensity (ln)” value worked out at 9.21 ± 0.38.

For the sequence “AATAAACATAAATACACACACAAAAAAAAAAACATA [CACACA_site4396]”, the “gcPBM binding intensity (ln)” value came to 9.64 ± 0.33.

Turning to “TTAGAAATTCATTTTACACACAATTCAAAAGAATGT [CACACA_site2104]”, the “gcPBM binding intensity (ln)” value was determined as 8.79 ± 0.42.

For the sequence “ACCATACATACATACACACACACACCCATATATATA [CACACA_site2917]”, the “gcPBM binding intensity (ln)” value was determined as 10.2 ± 0.26.

“AAACAAAATGGTAACACACACATATATATATATATA [CACACA_site1939]”: the “gcPBM binding intensity (ln)” value was found to be 10.09 ± 0.021.

In the case of “CACATACAGACATACACACACATATATATTAATATA [CACACA_site546]”, the “gcPBM binding intensity (ln)” value is 9.56 ± 0.41.

As for “AAAAAACACCCATACACACACACACCGATATATATA [CACACA_site5808]”, the “gcPBM binding intensity (ln)” value amounted to 10.2 ± 0.24.

On to “TTGTTTCAAAATTAAACACACACAAAAAAAAAAAAA [CACACA_site8856]”, for which the “gcPBM binding intensity (ln)” value worked out at 8.86 ± 0.52.

In the case of “TTATTTTCTTTTTCTTGTACACACATAATATGGATG [XGTACX_site1481]”, the “gcPBM binding intensity (ln)” value worked out at 9.17 ± 0.54.

Turning to “TTATAAATTCAATGTACTACACAAAATGAATTTAAT [XGTACX_site6683]”, the “gcPBM binding intensity (ln)” value came to 8.53 ± 0.35.

With “AAAAAAAAAAAAAAATGTACATATATAATATTTATA [XGTACX_site5117]”, the “gcPBM binding intensity (ln)” value is 8.54 ± 0.57.

Regarding “AATGATCATATATACACACACACAAAAAAAAAAAAA [CACACA_site4009]”, the “gcPBM binding intensity (ln)” value amounted to 9.6 ± 0.45.

Turning to “TATGCTACATTATATGTACACACATATACATATATA [CACACA_site8199]”, the “gcPBM binding intensity (ln)” value was 9.11 ± 0.42.

“TATTTTATCATTTGCACACGCACACCGACATAAAAA [CACACA_site4348]”: the “gcPBM binding intensity (ln)” value stood at 9.26 ± 0.28.

As for “ATGAATAAAAAAGGTGGTACATATATATATATATAT [XGTACX_site7893]”, the “gcPBM binding intensity (ln)” value was determined as 9.82 ± 0.11.

In the case of “CACTAAAAGAAACACACACACACACCCATATATATA [CACACA_site4151]”, the “gcPBM binding intensity (ln)” value is 10.2 ± 0.23.

As for “TTATATGTATGAACAAGTACATGCTATAATTATAAA [XGTACX_site1399]”, the “gcPBM binding intensity (ln)” value turned out to be 8.57 ± 0.46.

As to “TAAATTTATGGACACACACACATATATATATATATA [CACACA_site4620]”, the “gcPBM binding intensity (ln)” value amounted to 9.955 ± 0.021.

On to “TTATTACATAACAATATACACACTATTGATTAAAGA [CACACA_site2933]”, for which the “gcPBM binding intensity (ln)” value was found to be 8.68 ± 0.39.

“GCCTTCCTTCTAAATGCACACGGAAAGTATAAATGT [CACACA_site8797]”: the “gcPBM binding intensity (ln)” value turned out to be 9.04 ± 0.31.

Consider “ATAAGTGTATAAAAATGTACGTGTATAAAAATATGT [XGTACX_site8235]”, for which the “gcPBM binding intensity (ln)” value was 9.06 ± 0.43.

For “ATAATACGAATTTGTAGTACATTTATAATAACATGA [XGTACX_site2614]”, the “gcPBM binding intensity (ln)” value came out at 8.65 ± 0.38.

Take “CATACATATAAACACACACACACACCCACCCACAAA [CACACA_site8059]”: the “gcPBM binding intensity (ln)” value was found to be 10.4.

Consider “TGTGAATATATCTTTAAAAAGGATAAATAATAATTT [CACACA_negctrl_site507]”, for which the “gcPBM binding intensity (ln)” value turned out to be 8.47 ± 0.52.

In the case of “AATTAAAATACAAATGTATGCATGTCTCATATAGAA [TGCATGCA_site822]”, the “gcPBM binding intensity (ln)” value is 8.78 ± 0.43.

Turning to “GACATATTCCCCCCCACACACACACCCACATACATA [CACACA_site2302]”, the “gcPBM binding intensity (ln)” value was determined as 11.1 ± 0.18.

“TAATTTTTTAGACACACACACATATAAATATAAATA [CACACA_site6195]”: the “gcPBM binding intensity (ln)” value came to 9.37 ± 0.34.

With “AGATATAAGAAAAGCACACACACACTAGAAAAAAAA [CACACA_site5559]”, the “gcPBM binding intensity (ln)” value stood at 9.92 ± 0.33.

“TGCAGTCTGGAGAAACGTACATAGTATCTGGTAGCT [XGTACX_site4937]”: the “gcPBM binding intensity (ln)” value came out at 8.94 ± 0.57.

For the sequence “ATAAATAAATACTAGGCACACACACCGATATATATA [CACACA_site8649]”, the “gcPBM binding intensity (ln)” value was 9.76 ± 0.22.

Consider “TATATATATATATATATATATATATATGTGTATGTA [TGCATGCA_negctrl_site255]”, for which the “gcPBM binding intensity (ln)” value came out at 10.2 ± 0.26.

For “CGTGGGAGCAGACACACACACACACCCATATATATA [CACACA_site334]”, the “gcPBM binding intensity (ln)” value came to 9.99 ± 0.5.

Take “TAAAAAAAAAAAAATACACACACACCGATATATATA [CACACA_site8498]”: the “gcPBM binding intensity (ln)” value was 9.76 ± 0.19.

With “TTTATAAACAAATGAACACACAAACATATATATATA [CACACA_site5713]”, the “gcPBM binding intensity (ln)” value amounted to 9.33 ± 0.24.

On to “TTATTGCGCACAATTTGTACATATATATATATAGAA [XGTACX_site7573]”, for which the “gcPBM binding intensity (ln)” value was determined as 8.84 ± 0.4.

As for “TACTAAGAAGTATTTACACACCAACAAGGCGAAAAA [CACACA_site2944]”, the “gcPBM binding intensity (ln)” value worked out at 8.88 ± 0.44.

For the sequence “TAAATTTATAGACACACACACATATAAATAAATATA [CACACA_site6530]”, the “gcPBM binding intensity (ln)” value stood at 9.71 ± 0.22.

Take “TAAAATGAATAAAATTGTACTTAATAATATTTTAAA [XGTACX_site5532]”: the “gcPBM binding intensity (ln)” value worked out at 8.23 ± 0.57.

Take “GTTTAGATAAAAGGGCGTACATCTATTTTTGACTAA [XGTACX_site7170]”: the “gcPBM binding intensity (ln)” value is 8.62 ± 0.36.

Regarding “TAAATTATAATAAATACACACAAATTATAATTCTAT [CACACA_site3942]”, the “gcPBM binding intensity (ln)” value turned out to be 8.79 ± 0.37.

“AAATAACACATATATACACACATATAACTATAATAT [CACACA_site7298]”: the “gcPBM binding intensity (ln)” value came to 9.29 ± 0.4.

For the sequence “GGGAGGATATTACACAGTACCCAGGAAATCTACGGA [XGTACX_site4874]”, the “gcPBM binding intensity (ln)” value stood at 8.81 ± 0.5.

As to TTTATACATACATTCGTGCACATACGTATAACATAT, the “gcPBM binding intensity (ln)” value came to 9.07 ± 0.37.

On to “TTTTACACTTTTTTTTGTACACACTAAAAAGATTAA [XGTACX_site8407]”, for which the “gcPBM binding intensity (ln)” value amounted to 8.59 ± 0.52.

(Values after the supplement of paper PMC11417369.)
